# Compounds without any hit were thinned out: in the full panel of roughly 79,000, 15% have a hit. A number with no mark means an inactive call. Activity calls are given as the source filed them. No stated cut-off is given here; in the data, active means growth inhibition above about 70%; inactive means the rest.
# How the values were obtained:
# [1] = NCI Yeast Anticancer Drug Screen. Data for the rad50 strain (AID 155);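 further: 0% = growth of vehicle-only cultures of the same strain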; conditions: S. cerevisiae rad50 strain growth inhibition; at 50.0 µM; active compounds read high
# Summary of the method: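 Vehicle-treated cultures provide the reference for the growth inhibition reported for compound-exposed, repair-deficient yeast.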
# [2] = NCI Yeast Anticancer Drug Screen. Data for the mec2-1 strain (AID 157); conditions: S. cerevisiae mec2-1 strain, at 50.0 µM, active compounds read high
# Summary of the method: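 Yeast mec2-1 mutant treated with compound. Readout: growth inhibition vs vehicle controls.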
# [3] = NCI Yeast Anticancer Drug Screen. Data for the sgs1 mgt1 strain (AID 161);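 further: 0% = growth of cultures given vehicle only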; conditions: S. cerevisiae sgs1 mgt1 strain, at 50.0 µM, active compounds read high
# Summary of the method: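 Genetically altered yeast, compound exposure, growth inhibition relative to vehicle.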
# [4] = NCI Yeast Anticancer Drug Screen. Data for the cln2 rad14 strain (AID 165);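 further: 0% = growth equal to vehicle treated cultures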; conditions: S. cerevisiae cln2 rad14 strain, at 50.0 µM, active compounds read high
# Summary of the method: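 cln2 rad14 yeast strain; compound exposure; growth inhibition read vs vehicle controls.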
# [5] = NCI Yeast Anticancer Drug Screen. Data for the bub3 strain (AID 167); conditions: S. cerevisiae bub3 mutant strain, at 50.0 µM, active compounds read high
# Summary of the method: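 Mutant yeast screening strain plus compound; vehicle-treated cultures serve as the 0% inhibition reference.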
# [6] = NCI Yeast Anticancer Drug Screen. Data for the mlh1 rad18 strain (AID 175); conditions: S. cerevisiae mlh1 rad18 strain growth inhibition; at 50.0 µM; active compounds read high
# Summary of the method: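 Yeast w/ defined DNA-repair lesions; compound exposure; growth vs vehicle controls → % inhibition.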
Compound,growth inhibition [1],growth inhibition [2] [%],growth inhibition [3],growth inhibition [4],growth inhibition [5] [%],growth inhibition [6]
COc1c(NC(=O)C(Br)C(Br)C(=O)O)cccc1[N+](=O)[O-] (configuration not stated),-20.9%,19.5,-7.65%,85% (active),-2.85,-2.25%
Cc1c(O)c2c(c(O)c1Cc1ccc(C#N)cc1)C(=O)c1ccccc1C2=O,-4.5%,31.4,17.9%,-4.25%,-1.95,-0.9%
CCCOC(=O)OCCC,-9.8%,-37.3,-4.9%,2.9%,-31.8,-10.9%
Cc1nnc(N)s/c1=N/O,7.5%,4.6,2.45%,-5.55%,3.15,-11.6%
Cc1[nH]c2ccc(-c3ccccc3)cc2c1CC(=O)O,51.5%,-22.8,47.7%,-5.85%,3.35,53.9%
Cc1ccccc1N(CCC#N)C1=NN(C(=O)CC(=O)Nc2ccccc2)C(c2ccccc2)C1 (configuration not stated),3%,1,12.1%,11.7%,0.85,-7.2%
Cc1cc(=O)c2cc(-c3ccccc3)ccc2[nH]1,-1%,4.4,-13.4%,0.05%,-1.5,2%
CC(C)/C=C(\C#N)C(=O)O,-3.2%,-13.5,-1.2%,-0.8%,-2.65,1.3%
Cc1cc(O)c(C(C)C)cc1NC(=S)Nc1ccc(S(=O)(=O)c2ccc(NC(=S)Nc3cc(C(C)C)c(O)cc3C)cc2)cc1,7.55%,20.1,36.9%,17.9%,6.65,51.2%
CN(C)C1C(=O)c2ccccc2C1=O,-34.6%,-27.6,-29.5%,-5.1%,0.05,-14.8%
CCCCC(=O)CCCC,3.55%,-14,-5.1%,-3.3%,-4.95,4.35%
O=C1c2ccccc2C(=O)N1Cc1ccccc1,3.55%,-16.9,6.6%,27.4%,0.45,6.7%
C/C=C/C=C1/OC(C)=C(C(=O)OCC)C1=O,7.95%,-15.6,6.55%,11.4%,-8.95,-1.9%
O=C1OCC/C1=C\c1cccc([N+](=O)[O-])c1,10.4%,14.4,11.2%,-42.7%,22.5,26.9%
O=C1NC2(c3ccccc3)CCCCC2O1 (configuration not stated),-4.95%,-3.05,-5.95%,1.95%,-6.35,-6.6%
CCOC(=O)c1[nH]cnc1N,-17.1%,11.1,-2.55%,-46.1%,1.15,-3.65%
Cc1ccc(NC(=O)OCCOc2c(C(C)C)cccc2C(C)C)c([N+](=O)[O-])c1,-0.8%,-3.3,8.55%,-41.9%,-7.7,18.4%
CC1Oc2ccc3ccccc3c2C(C)N1C (configuration not stated),-0.55%,1.9,-6.45%,-4.85%,1.3,16.9%
CCSCCCSCCSCC,58.5%,46.5,57.5%,43.7%,63.5,56%
CC(C)=CCC1=C(O)c2ccccc2C(=O)C1=O,16.6%,5.15,14.2%,0.4%,-4.25,13.1%
CC1(C=O)C(=O)CCC2(C)C3CC(=O)OC3CCC12 (configuration not stated),-35%,-10.1,-10.8%,-20.3%,-17.7,-27.1%

Compound,growth inhibition [1],growth inhibition [2] [%],growth inhibition [3],growth inhibition [4],growth inhibition [5] [%],growth inhibition [6]
CC(C)C(=NNC(N)=O)C(C)C,2.1%,2.2,-1.35%,-3.7%,-6.95,-8.4%
O=C(NC(=Nc1ccccc1)SCSC(=Nc1ccccc1)NC(=O)c1ccco1)c1ccco1,-5.85%,-7.9,-45.7%,12.7%,-4.7,-12.4%
O=C(O)CCc1ccncc1,2.25%,9,12.8%,-1.7%,7.1,-0.95%
O=C(Nc1cccc(C(=O)Nc2ccc(S(=O)(=O)O)c3cc(S(=O)(=O)O)cc(S(=O)(=O)O)c23)c1)Nc1cccc(C(=O)Nc2cccc3c(S(=O)(=O)O)c(S(=O)(=O)O)cc(S(=O)(=O)O)c23)c1,-0.25%,7.2,0.65%,47.9%,12.9,13.7%
Cc1nn(-c2ccc(Cl)cc2)c2c1c(=O)[nH]c1ccccc12,6%,-3.45,1%,-24.6%,-2.05,-5.05%
COc1cc([N+](=O)[O-])ccc1N=Cc1cccs1,19.4%,22.8,34%,0.25%,18.3,27.9%
Cc1c(F)c(N)c2c(=O)cc(-c3ccc(N)c(F)c3)oc2c1F,32.8%,16.1,30.1%,21.3%,22.9,1.2%
O=C(O)CSCc1ccccc1Cl,1.6%,-6.05,-9.5%,8.25%,-13.1,-11.1%
C[C@]12CCC[C@H](O)[C@H]1O2,-6.45%,3.25,-16.1%,0.55%,0.5,-10.2%
COc1ccc(C(=O)Sc2c(-c3ccccc3)c(=O)n(-c3ccccc3)c(=S)n2-c2ccccc2)cc1,0.75%,-4.9,2.45%,1.7%,0.6,10.1%
N#Cc1cccc(/C=C\C(=O)c2ccccc2)c1,22.9%,8.65,5.4%,17.3%,61,13.9%
Cc1cnc(-c2ccccc2)o1,8.7%,5.4,-4.8%,3.9%,0.9,-12.7%
CC1(C)CCC[C@@]2(C)C1C[C@H](O)[C@@]1(C)O[C@@](C)([C@H](O)CO)CCC21 (some centres not stated),28.6%,33,56%,69.1%,29.2,70.9% (active)
CN(CCN1CCOCC1)C(c1ccccc1)c1ccccc1,83.7% (active),66.3,87.9% (active),61.8%,52.4,67.4%
COc1cc(C(OC(C)=O)OC(C)=O)c(Cl)c(Cl)c1OC(C)=O,16.7%,-2.25,9.35%,-5.3%,12.2,18.6%
COc1ccc(C2OC(C)C(C)O2)cc1 (configuration not stated),-9.3%,10.4,-1.5%,-42.6%,-8.35,-8%
CC1(C)N=C(N)N=C(N)N1c1cccc(CSc2ccccc2)c1,-14.2%,-11.8,-20.8%,7.2%,-18.1,-19.6%
N#Cc1[nH]nc2nc[nH]c(=O)c12,-16.3%,-14.8,-10.8%,-9.95%,3.9,4.85%
O=C(Nc1cccc2ccccc12)c1ccccc1,18.4%,-38.2,-0.25%,-37.2%,-9.45,19.4%
CC1=C(C(=O)Nc2cc(C)ccn2)CCO1,4.55%,-11.4,-7.2%,-33%,11.7,15%
O=C(c1ccccc1)c1ccc(OCCOc2ccc(C(=O)c3ccccc3)cc2)cc1,-0.7%,-1.7,2.15%,-15.1%,3.9,-13.2%

# From PubChem BioAssay (NCI)
